Measurements as given in PubChem BioAssay AID504467 (National Center for Advancing Translational Sciences (NCATS), 2011).
In all, about 330,000 compounds went through this assay and about 7,700 (2.3%) were called active. Roughly 26% stayed inconclusive and do not appear here. This is one part of a sample in which actives are shown more often than they occur. Unmarked numbers belong to inactive results. The call rests on the fitted dose curve; in most records, active means well fitted inhibition curve with a large enough effect; inconclusive means small, poorly fitted or top-dose-only effect, or effect the other way; inactive means flat fitted curve, though single readings scatter.
On the % scale 0 is the no-effect control and ±100 the full control effect; potency means the concentration at half of the fitted maximal effect.

Assay: qHTS screen for small molecules that inhibit ELG1-dependent DNA repair in human embryonic kidney (HEK293T) cells expressing luciferase-tagged ELG1; further: nearly all actives have a fitted effect of over 55% in size
Settings: HEK293T ELG1-luciferase reporter, luminescence, 16 h, DNA damage induced by 5-fluorouridine; series mostly up to 46.1 µM; activity change, negative = inhibition: at the top concentration
Procedure, shortened: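 Overnight (16 hr) co-exposure of 2,000 cells/well to 5-fluorouridine and compound at 37 °C preceded detection. Luciferase was quantified via ONE-Glo luminescence; loss of signal denotes inhibition.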
In the case of `COc1cc(C(=O)N[C@@H](C)C(=O)NCc2ccco2)cc(OC)c1OC`, the “activity change, negative = inhibition” value is reported as 9.98%. For `Cc1cccc(OCC(O)CN2CCN(S(=O)(=O)c3ccc(C)cc3C)CC2)c1` (centres undefined), the Potency was 11.6 µM (active). For `O=C(NCc1ccccc1CN1CCCC1)C1CCN(S(=O)(=O)c2ccc(Cl)cc2)CC1`, the “activity change, negative = inhibition” value was 10%. In the case of `Cc1ccc(C)c(S(=O)(=O)N2CCN(c3ncnc4sccc34)CC2)c1`, the Potency is reported as 1.83 µM (active). In the case of `CN1C(=O)[C@H]2[C@@H](/C=C/c3ccccc3)N3C(=O)CN(Cc4ccc(-c5ccccc5)cc4)C(=O)[C@@]3(C)[C@H]2C1=O`, the “activity change, negative = inhibition” value is reported as -1.92%. With `Cc1nc2ccccc2c2oc(C(=O)NCC3CCCO3)cc12` (centres undefined) the Potency was 20.6 µM (active). For `O=C1[C@H]2[C@@H](c3ccc(Cl)cc3)N3C(=O)N(c4cccc(F)c4)C(=O)[C@@]3(Cc3ccccc3)[C@H]2C(=O)N1C1CCCCC1`, the “activity change, negative = inhibition” value was 28.4%. With `CC(C)CNC(=O)C1CCCN(S(=O)(=O)c2ccc(-n3cnnn3)cc2)C1` (centres undefined) the “activity change, negative = inhibition” value was -8.75%. In the case of `COc1ccc(Cl)cc1NC(=O)CN(C)C(=O)c1ccc2n[nH]nc2c1`, the “activity change, negative = inhibition” value is reported as 14.2%. For `CCCc1nc(SCC(=O)Nc2ccccc2OC)c2c(=O)n(C)c(=O)n(C)c2n1`, the Potency was 23.1 µM (active). With `O=C(c1ccc(Cl)c(S(=O)(=O)N2CCCCCC2)c1)N1CCN(c2ccc(O)cc2)CC1` the Potency was 20.6 µM (active). With `COc1ccc(-c2ccc(Nc3ccc(S(=O)(=O)N4CCCC4)cc3)nn2)cc1OC` the Potency was 23.1 µM (active). In the case of `Cc1cccc(C)c1Nc1nnc(SCC(=O)NCCCN2CCCC2=O)s1`, the “activity change, negative = inhibition” value is reported as -6.62%. In the case of `FC(F)(F)c1nc2ccccc2nc1N/N=C/c1ccc(Cl)cc1`, the “activity change, negative = inhibition” value is reported as -5.61%. In the case of `O=C(Nc1cccc2ccccc12)N1CCN(Cc2ccc3c(c2)OCO3)CC1`, the “activity change, negative = inhibition” value is reported as -2.1%. For `Cc1ccc(NC(=O)C2CC2)cc1S(=O)(=O)N1CCOCC1`, the “activity change, negative = inhibition” value was -2.57%. For `COc1cc(OC)cc(-c2c(C#Cc3ccsc3)c3cc(-c4ccc(OC)cc4F)ccc3n2C)c1`, the “activity change, negative = inhibition” value was 20.3%. With `CN(CCNC(=O)c1cc2c(-c3ccccc3F)nn(C)c2s1)C1CCCCC1` the “activity change, negative = inhibition” value was -7.81%. For `CCCCCN(C(=O)CCC(=O)OCCOc1ccc(OC)cc1)c1c(N)n(CCCC)c(=O)[nH]c1=O`, the “activity change, negative = inhibition” value was -22.2%. For `COC(=O)[C@@]12CCCN1[C@H](c1ccc(-c3ccc(F)cc3)c(OC)c1)[C@H]1C(=O)N(C)C(=O)[C@H]12`, the “activity change, negative = inhibition” value was -0.867%. For `CCCN(CC(=O)Nc1ccccc1C)C(=O)c1cc(=O)[nH]c2ccccc12`, the “activity change, negative = inhibition” value was 23.1%. With `NC(N)=Nc1nc(-c2ccccc2)c2cc(Cl)ccc2n1` the “activity change, negative = inhibition” value was -0.933%. For `CCOC(=O)c1c(C)[nH]c2c1-c1ccccc1C(=O)C2=O`, the Potency was 2.91 µM (active). For `CCc1ccccc1NC(=O)CN(C)C(=O)c1cc(C2CC2)nn1-c1ccccc1`, the “activity change, negative = inhibition” value was -11.9%. For `Cc1cc(NC(=O)CCN2CCN(Cc3ccccc3)CC2)ccc1Br`, the “activity change, negative = inhibition” value was -19.6%. With `Cc1cc2occ(CC(=O)NNC(=O)c3ccccc3F)c2cc1C` the “activity change, negative = inhibition” value was -5.46%. With `O=C(Nc1ccc(N2CCOCC2)cc1)c1cccc(S(=O)(=O)N2CCOCC2)c1` the “activity change, negative = inhibition” value was -1.34%. For `CCOC(=O)C1=C(C)N=c2s/c(=C\C(=O)OC)c(=O)n2C1c1ccc(OC)cc1` (centres undefined), the “activity change, negative = inhibition” value was 7.84%. In the case of `COc1cc(C(O)c2nc3ccccc3n2C)cc(OC)c1OC` (centres undefined), the “activity change, negative = inhibition” value is reported as 5.28%. For `CCCN(C(=O)c1nc2nccc(C)n2n1)c1c(N)n(Cc2ccccc2)c(=O)[nH]c1=O`, the “activity change, negative = inhibition” value was 7.75%. With `Cc1cc(Br)ccc1NC(=O)c1cnc(N2CCN(c3ccccn3)CC2)c2ccccc12` the Potency was 11.6 µM (active). With `Nc1c(Cl)cc(-c2csc(N3CCCC3c3nc4cc(Cl)c(Cl)cc4n3CCOCCO)n2)cc1Cl` (centres undefined) the “activity change, negative = inhibition” value was -9.47%. For `O=C(c1ccccc1-c1ccccc1)N1CCOCC1`, the “activity change, negative = inhibition” value was 1.69%. With `Cc1ccc(C(=O)NCC(=O)O)cc1S(=O)(=O)N1CCCCC1` the “activity change, negative = inhibition” value was 12.5%. In the case of `CCCSc1ccc([C@H]2N[C@@](Cc3ccccc3)(C(=O)OC)[C@H]3C(=O)N(C)C(=O)[C@@H]23)cc1`, the “activity change, negative = inhibition” value is reported as -4.02%. With `COCCCNC(=O)CC1C[C@H](C(=O)N2CCCCC2)[C@@]2(CCc3ccccc3)c3[nH]c4ccccc4c3CCN2C1=O` (some centres undefined) the “activity change, negative = inhibition” value was 7.79%. With `COc1ccccc1N1CCN(S(=O)(=O)c2ccc3c(c2)NC(=O)CS3)CC1` the “activity change, negative = inhibition” value was -2.54%. With `COc1ccccc1NC(=O)Nc1nc(CC(=O)Nc2ccccc2F)cs1` the “activity change, negative = inhibition” value was -29.7%. With `CCC(=O)Nc1ccc(S(=O)(=O)Nc2c(NC)c3ccccc3oc2=O)cc1` the “activity change, negative = inhibition” value was -11.8%. With `C/C=C/c1ccc(OCC(=O)OCC(=O)Nc2c(C)nn(-c3ccccc3)c2C)c(OC)c1` the “activity change, negative = inhibition” value was 12.9%. For `Cn1c(N)c(C(=O)COC(=O)c2cccc(S(=O)(=O)N3CCOCC3)c2)c(=O)n(C)c1=O`, the “activity change, negative = inhibition” value was -10%. For `Cc1c(C(=O)N2CCOCC2)[nH]c2ccc(OCc3ccccc3)cc12`, the Potency was 18.4 µM (active). For `O=C(CN1C(=O)CCC1=O)Nc1ccc(S(=O)(=O)N2CCOCC2)cc1`, the “activity change, negative = inhibition” value was 14%. In the case of `COc1cccc(NC(=O)CN(C)C(=O)c2cc(C3CC3)nn2-c2ccccc2)c1`, the “activity change, negative = inhibition” value is reported as -20.6%. For `CCc1cccc(C)c1N1C(=O)CN(Cc2ccccc2)C1=S`, the “activity change, negative = inhibition” value was -0.783%. With `Cc1cccc(OCCCC(=O)Nc2ccc(S(=O)(=O)N3CCCC3)cc2)c1` the Potency was 18.4 µM (active). With `Cc1ccc(Nc2nc(N)nc(CN3CCN(Cc4ccccc4)CC3)n2)cc1Cl` the “activity change, negative = inhibition” value was -19.9%. With `Cc1ccc(NC(=O)C(C)OC(=O)Cc2c[nH]c3ccccc23)cc1S(=O)(=O)N1CCOCC1` (centres undefined) the Potency was 18.3 µM (active). With `C=CCn1c(SCC(=O)NC)nnc1C12CC3CC(CC(C3)C1)C2` the “activity change, negative = inhibition” value was -14.1%.
